Assay [1] is described as follows: qHTS assay to identify small molecule antagonists of the thyroid receptor (TR) signaling pathway - cell viability counter screen (AID 743064). Also: nearly all actives have a fitted effect of over 50% in size. Also: potency is read from the fitted curve at half-maximal effect. Summed up: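 Rat GH3 pituitary tumor cells stably expressing two TR response elements driving luciferase were plated, rested 4 h, then dosed with library compounds and T3 (1 nM final). After 23.5 h at 37 °C, CellTiter-Fluor was added for 30 min and fluorescence recorded.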
On the technique in general: In qHTS, concentration-response curves come from the screen itself.

A short description of assay [2]: qHTS assay to identify small molecule antagonists of the thyroid receptor (TR) signaling pathway (AID 743065). Also: potency is read from the fitted curve at half-maximal effect; nearly all actives have a fitted effect of over 55% in size. The method, boiled down: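 GH3.TRE-Luc rat pituitary cells (two TREs driving luciferase) were dosed with compound, then stimulated with 1 nM T3 (final) for 23.5 h at 37 C. ONE-Glo luminescence was the read-out, with CellTiter-Fluor fluorescence as the cytotoxicity counter-screen.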

The target of assay [3] is Estrogen receptor (Homo sapiens) (UniProt P03372). Put plainly: qHTS assay to identify small molecule antagonists of the estrogen receptor alpha (ER-alpha) signaling pathway (AID 743069; active = well fitted curve in the direction sought with a large enough effect in the signal ratio in the repeat runs, not every such curve was filed as active; inconclusive = weak or mixed curves, or effect the other way; inactive = no such curve, though single readings can be large or run the other way; the % refers to the signal ratio; also: potency is read from the fitted curve at half-maximal effect). The method, boiled down: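 Reporter cells (ER-alpha-bla, HEK293 background) are conditioned overnight in stripped-serum medium (2% charcoal-stripped FBS). Compound and 17beta-estradiol exposure runs 18 hr at 37C, 5% CO2.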
Estrogen receptor (Homo sapiens), sequence (P03372 whole entry, looked up): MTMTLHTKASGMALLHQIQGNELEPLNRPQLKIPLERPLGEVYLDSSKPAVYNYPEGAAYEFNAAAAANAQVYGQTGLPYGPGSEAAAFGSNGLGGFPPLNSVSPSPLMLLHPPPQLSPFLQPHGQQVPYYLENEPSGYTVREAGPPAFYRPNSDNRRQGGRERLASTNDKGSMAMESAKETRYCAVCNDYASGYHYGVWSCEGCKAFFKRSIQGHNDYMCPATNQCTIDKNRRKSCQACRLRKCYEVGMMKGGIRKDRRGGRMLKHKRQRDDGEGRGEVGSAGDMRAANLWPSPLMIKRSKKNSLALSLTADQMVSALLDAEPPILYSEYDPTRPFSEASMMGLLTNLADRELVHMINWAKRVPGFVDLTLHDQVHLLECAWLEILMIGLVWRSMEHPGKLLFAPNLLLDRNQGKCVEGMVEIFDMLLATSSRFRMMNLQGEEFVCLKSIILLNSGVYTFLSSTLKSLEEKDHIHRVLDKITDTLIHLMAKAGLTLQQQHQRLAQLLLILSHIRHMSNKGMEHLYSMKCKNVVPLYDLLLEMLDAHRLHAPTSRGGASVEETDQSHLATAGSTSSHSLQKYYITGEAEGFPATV

Assay [4] in a line: qHTS assay to identify small molecule antagonists of the estrogen receptor alpha (ER-alpha) signaling pathway - cell viability counter screen (AID 743074; calls by dose curve;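 also: HEK293 cells carrying ER-alpha-UAS-bla reporter stimulated with 17beta-estradiol; nearly all actives have a fitted effect of over 45% in size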; also: potency is read from the fitted curve at half-maximal effect).
For assay [5], the target named is Estrogen receptor (Homo sapiens) (UniProt P03372). Put plainly: qHTS assay to identify small molecule agonists of the estrogen receptor alpha (ER-alpha) signaling pathway (AID 743075; calls by dose curve;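 also: HEK293 GripTite cells with ER-alpha and UAS-driven beta-lactamase reporter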).
Assay [6] is described as follows: qHTS assay to identify small molecule antagonists of the estrogen receptor alpha (ER-alpha) signaling pathway using the BG1 cell line (AID 743080; calls by dose curve;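 also: BG1 cells stimulated with 17beta-estradiol alongside compound; nearly all actives have a fitted effect of over 25% in size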; also: potency is read from the fitted curve at half-maximal effect). The method, boiled down:
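BG1-Luc-4E2 cells (endogenous full-length ER-alpha, stable 4×ERE-luciferase) were starved 5 days in phenol-red-free medium with 10% charcoal-stripped FBS, plated 24 h, then given compound plus 17beta-estradiol for 21.5 h at 37 C; ONE-Glo luminescence read after 30 min.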

Assay [7] is described as follows: qHTS assay to identify small molecule antagonists of the estrogen receptor alpha (ER-alpha) signaling pathway using the BG1 cell line - cell viability counter screen (AID 743081).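 Also: compound given together with 17beta-estradiol as the ER stimulus; nearly all actives have a fitted effect of over 45% in size.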 Also: potency is read from the fitted curve at half-maximal effect.
A further assay concerns the target Aromatase (Homo sapiens) (UniProt P11511). Put plainly: qHTS assay to identify aromatase inhibitors (AID 743083). Also: nearly all actives have a fitted effect of over 55% in size. Also: potency is read from the fitted curve at half-maximal effect.
The nature of assay [8]: qHTS assay to identify aromatase inhibitors - cell viability counter screen (AID 743084).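 Also: cells stimulated with testosterone during compound exposure; nearly all actives have a fitted effect of over 55% in size.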 Also: potency is read from the fitted curve at half-maximal effect.
The target of assay [9] is Peroxisome proliferator-activated receptor gamma (Homo sapiens) (UniProt P37231). Put plainly: qHTS assay to identify small molecule agonists of the peroxisome proliferator-activated receptor gamma (PPARg) signaling pathway (AID 743094; active = well fitted activation curve with a large enough effect in the signal ratio in the repeat runs, not every such curve was filed as active; inconclusive = weak or mixed curves, or effect the other way; inactive = no such curve, though single readings can be large or run the other way; the % refers to the signal ratio; also: potency is read from the fitted curve at half-maximal effect). The method, boiled down:
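Following 5 h plating at 37C, PPARg-bla HEK293H cells receive compound or DMSO for 17 h; fluorescence intensity is recorded after LiveBLAzer B/G loading for 1 h at room temperature.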

Assay [10] can be described thus: qHTS assay for small molecule activators of the heat shock response signaling pathway - cell viability counter screen (AID 743209). Also: nearly all actives have a fitted effect of over 50% in size. Also: potency is read from the fitted curve at half-maximal effect. The method, boiled down: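 Counter screen for cytotoxicity in HeLa HSE-bla reporter cells. Treatment was 5 h at 37 C; viability was detected by luminescent ATP assay (CellTiter-Glo) in the same wells as the beta-lactamase read.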
Assay [11] concerns the target Estrogen receptor (Homo sapiens) (UniProt P03372). Briefly: qHTS assay to identify small molecule agonists of the estrogen receptor alpha (ER-alpha) signaling pathway using the BG1 cell line (AID 743079). Also: nearly all actives have a fitted effect of over 20% in size.
Assay [12] has as its target Aryl hydrocarbon receptor (Homo sapiens) (UniProt P35869). Put plainly: qHTS assay to identify small molecule that activate the aryl hydrocarbon receptor (AhR) signaling pathway (AID 743085). Also: nearly all actives have a fitted effect of over 15% in size. Also: potency is read from the fitted curve at half-maximal effect.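 As to activation: HG2L7.5c1 human HepG2 liver cells with stably integrated DRE-driven firefly reporter; series mostly up to about 70 µM.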 The method, boiled down: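 Compounds were tested in HepG2 hepatocellular carcinoma cells harbouring a stably integrated luciferase gene under control of 20 DREs. Increased reporter signal after 24 h treatment at 37C was taken as AhR activation.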

The nature of assay [13]: qHTS assay to identify small molecule that activate the aryl hydrocarbon receptor (AhR) signaling pathway - cell viability counter screen (AID 743086). Also: nearly all actives have a fitted effect of over 45% in size. Also: potency is read from the fitted curve at half-maximal effect. Summed up: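 HepG2-AhR-luc (HG2L7.5c1) cells, 4000/well, treated 24 h at 37 C with compound; viability measured as CellTiter-Fluor fluorescence after 30 min in the same wells as the luciferase read.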
Assay [14] is described as follows: qHTS assay to identify small molecule antagonists of the peroxisome proliferator-activated receptor gamma (PPARg) signaling pathway - cell viability counter screen (AID 743194). Also: nearly all actives have a fitted effect of over 55% in size. Also: potency is read from the fitted curve at half-maximal effect. The method, boiled down: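 Cytotoxicity counter screen in PPARg-bla HEK293H cells, same wells as reporter assay. Compounds plus 50 nM rosiglitazone (final) for 17 h at 37 C, then viability read by CellTiter-Glo luminescence.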

Assay [15] in a line: qHTS assay for small molecule agonists of the antioxidant response element (ARE) signaling pathway - cell viability counter screen (AID 743203; calls by dose curve; also: nearly all actives have a fitted effect of over 55% in size; also: potency is read from the fitted curve at half-maximal effect). The method, boiled down: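 Compounds in DMSO were pinned onto ARE-bla HepG2 cells plated 5 hrs earlier at 2,000 cells/well. Sixteen hours later at 37C/5% CO2, CellTiter-Glo was added and luminescence measured after 30 min at room temperature.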

Assay [16] is described as follows: qHTS assay for small molecule activators of the heat shock response signaling pathway (AID 743210; active = well fitted activation curve with a large enough effect in the signal ratio in the repeat runs, with a control signal flat, not every such curve was filed as active; inconclusive = weak or mixed curves; the % refers to the signal ratio;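 also: HeLa cells with beta-lactamase reporter driven by heat shock elements; series mostly up to about 63 µM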). Summed up: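 Quantitative high-throughput format using an engineered HeLa line in which heat shock response elements drive beta-lactamase; after 5 h with compound, cells received a B/G FRET substrate and fluorescence was read.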
The subject of assay [17] is thyroid hormone receptor (rat, GH3 cells). Briefly: qHTS assay to identify small molecule agonists of the thyroid receptor (TR) signaling pathway (AID 743066; calls by dose curve).
The target of assay [18] is Peroxisome proliferator-activated receptor gamma (Homo sapiens) (UniProt P37231). Put plainly: qHTS assay to identify small molecule antagonists of the peroxisome proliferator-activated receptor gamma (PPARg) signaling pathway (AID 743191; calls by dose curve; also: series mostly up to about 63 µM; nearly all actives have a fitted effect of over 30% in size). Summed up: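 GeneBLAzer PPARg UAS-bla HEK293H cells, 5 h post-plating, exposed to compounds 17 h at 37C. LiveBLAzer B/G FRET substrate added for 1 h at room temperature; beta-lactamase reporter read by fluorescence intensity.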
Peroxisome proliferator-activated receptor gamma (Homo sapiens), sequence (P37231 whole entry, looked up): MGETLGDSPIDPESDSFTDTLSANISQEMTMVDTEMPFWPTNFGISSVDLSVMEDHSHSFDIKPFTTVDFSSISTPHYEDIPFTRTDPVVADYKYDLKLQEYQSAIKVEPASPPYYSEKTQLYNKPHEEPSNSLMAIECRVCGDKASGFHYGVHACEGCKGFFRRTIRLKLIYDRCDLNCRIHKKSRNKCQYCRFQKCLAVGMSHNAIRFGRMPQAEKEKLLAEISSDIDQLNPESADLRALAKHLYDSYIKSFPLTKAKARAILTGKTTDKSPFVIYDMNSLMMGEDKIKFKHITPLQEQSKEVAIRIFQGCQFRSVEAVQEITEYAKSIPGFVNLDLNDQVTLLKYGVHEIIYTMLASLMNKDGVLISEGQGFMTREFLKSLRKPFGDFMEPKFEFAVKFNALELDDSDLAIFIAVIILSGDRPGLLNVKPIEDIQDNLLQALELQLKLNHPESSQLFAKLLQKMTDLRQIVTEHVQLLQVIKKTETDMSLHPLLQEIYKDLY

These results are taken from PubChem BioAssay (Tox21).

SMILES strings stand for the structures. Values joined by “and” are separate entries in the source; they are usually repeats but may differ in a detail not shown here. Equal values may be shown once. Some structures have more than one record in an assay (separate samples or runs), and their calls can disagree. Active and inactive are the calls of the source. Unless noted, calls follow the shape of the dose curve; as a rule, active = well fitted curve in the direction sought with a large enough effect in the repeat runs; inconclusive = weak or mixed curves; inactive = no such curve, though single readings can be large; an effect the other way counts as inactive or inconclusive. Non-standard residues stand in square brackets, D forms with d. Residues, ends and D or L forms follow the SMILES beside them. Orn = NCCC[C@H](N)C(=O)O

Aryl hydrocarbon receptor (Homo sapiens), sequence (P35869 whole entry, looked up): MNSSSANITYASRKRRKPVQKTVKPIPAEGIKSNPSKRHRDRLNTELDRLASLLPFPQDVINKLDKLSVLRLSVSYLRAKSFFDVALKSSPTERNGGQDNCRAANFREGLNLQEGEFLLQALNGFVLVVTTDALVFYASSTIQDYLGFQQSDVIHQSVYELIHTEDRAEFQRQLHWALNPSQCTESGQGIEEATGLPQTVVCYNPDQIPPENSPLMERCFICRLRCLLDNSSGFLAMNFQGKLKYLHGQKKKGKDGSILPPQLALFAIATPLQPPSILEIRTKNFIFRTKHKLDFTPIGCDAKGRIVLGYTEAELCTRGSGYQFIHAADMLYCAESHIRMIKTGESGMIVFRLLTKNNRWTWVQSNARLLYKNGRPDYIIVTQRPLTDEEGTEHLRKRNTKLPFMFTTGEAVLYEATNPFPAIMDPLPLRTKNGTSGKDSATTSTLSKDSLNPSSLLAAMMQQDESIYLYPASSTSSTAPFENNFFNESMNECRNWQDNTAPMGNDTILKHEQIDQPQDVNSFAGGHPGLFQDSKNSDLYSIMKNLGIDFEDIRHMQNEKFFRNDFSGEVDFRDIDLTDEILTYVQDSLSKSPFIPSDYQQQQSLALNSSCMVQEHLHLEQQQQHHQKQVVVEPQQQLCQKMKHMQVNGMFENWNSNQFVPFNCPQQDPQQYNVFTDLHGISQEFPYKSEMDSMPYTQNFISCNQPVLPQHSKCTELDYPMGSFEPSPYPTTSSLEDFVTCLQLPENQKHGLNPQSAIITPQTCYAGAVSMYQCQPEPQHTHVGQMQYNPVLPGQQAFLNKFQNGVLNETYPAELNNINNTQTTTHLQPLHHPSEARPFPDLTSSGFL
Aromatase (Homo sapiens), sequence (P11511 whole entry, looked up): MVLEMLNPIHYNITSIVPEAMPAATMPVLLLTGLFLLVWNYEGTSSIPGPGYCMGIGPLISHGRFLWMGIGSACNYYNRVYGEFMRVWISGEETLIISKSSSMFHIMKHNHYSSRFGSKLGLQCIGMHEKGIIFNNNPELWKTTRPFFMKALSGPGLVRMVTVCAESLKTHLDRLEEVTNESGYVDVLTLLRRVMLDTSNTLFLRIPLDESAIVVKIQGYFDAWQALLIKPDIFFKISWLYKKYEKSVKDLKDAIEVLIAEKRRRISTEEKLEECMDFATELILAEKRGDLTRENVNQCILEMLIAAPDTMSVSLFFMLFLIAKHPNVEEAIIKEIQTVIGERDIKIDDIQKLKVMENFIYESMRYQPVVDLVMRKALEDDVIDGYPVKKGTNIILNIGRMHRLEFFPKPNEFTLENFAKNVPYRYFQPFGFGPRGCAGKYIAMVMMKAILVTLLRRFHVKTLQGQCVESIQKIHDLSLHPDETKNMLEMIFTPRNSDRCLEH

Consider `C=CCc1cc(S(=O)(=O)c2ccc(O)c(CC=C)c2)ccc1O`, for which the Potency in assay [1] is 61.1 µM (active); in assay [2], 24.3 µM (active); in assay [3], 34.7 µM [inconclusive] (active); in assay [6], 61.1 µM (active); in the assay with Aromatase (Homo sapiens), 54.5 µM (active). Further, the Potency entry in assay [4], in [5], in assay [7], in assay [8], in assay [9] and in assay [10] was “inactive” throughout.
In the case of `CC[C@@]1([C@@H]2O[C@@H]([C@H]3O[C@@](O)(CO)[C@H](C)C[C@@H]3C)C[C@@H]2C)CC[C@H]([C@]2(C)CC[C@]3(C[C@H](O)[C@@H](C)[C@@H]([C@@H](C)[C@@H](OC)[C@H](C)C(=O)O)O3)O2)O1` (stereo in doubt), the Potency in [1] was 596 nM (active) and 376 nM (active); in [2], 376 nM (active) and 266 nM (active); in assay [7], 18.8 µM (active) and inactive. Further, the Potency entry (in assay [5]; in [11]; with Aromatase (Homo sapiens); in assay [8]; in [12]; in assay [13]) was “inactive” each time.
`CN1CC[C@H](c2c(O)cc(O)c3c(=O)cc(-c4ccccc4Cl)oc23)[C@H](O)C1`: the Potency in [1] was 0.211 µM (active); in assay [2], 0.15 µM (active); with Aromatase (Homo sapiens), 0.211 µM (active). Also, the Potency result in assay [14] and in [15] was “inactive” in each case. Further, the compound was called inactive in assay [16].
In the case of `CN1CCN(c2ccccc2/C=C2\SCCN(c3ccc(Cl)c(Cl)c3)C2=O)CC1`, the Potency was 8.63 µM (active) in [1]; 8.63 µM (active) in assay [2]; 43.6 µM (active) in [4]; 49 µM (active) in assay [14]; 24.3 µM (active) in [15]; 54.9 µM (active) in [10]. The Potency result (in assay [5]; with Aromatase (Homo sapiens); in assay [12]) was “inactive” each time.
Turning to `O=C(Nc1ccccc1)c1cc(Cl)ccc1O`, the Potency is 10.9 µM (active) in assay [1]; 5.45 µM (active) in assay [2]; 27.3 µM (active) in the assay with Aromatase (Homo sapiens); 3.06 µM (active) in assay [12]; 6.92 µM (active) in assay [14]. For the same compound, the Potency entry in assay [17] and in [13] was “inactive” each time.
`COc1cc(NS(C)(=O)=O)ccc1Nc1c2ccccc2nc2ccccc12`: the Potency is 0.188 µM (active) in [1], 0.596 µM (active) in [2], 26.6 µM (active) with Aromatase (Homo sapiens) and 21.3 µM (active) in assay [9]. Besides, the Potency entry in assay [4] was “inactive”.
As to `Cc1cc(CC(C)CC(C)(C)C)n(O)c(=O)c1` (stereo not given) (tested in a mixture with another compound), the Potency in assay [1] was 29.8 µM (active); in assay [2] it was 21.1 µM (active); in the assay with Aromatase (Homo sapiens) it was 13.3 µM (active). Also, the Potency entry in [7], in [12], in [13] and in assay [9] was “inactive” in each case.
On to `O=[N+]([O-])c1ccc(O)c2ncccc12`, for which the Potency in [1] was 5.31 µM (active); in [2], 4.73 µM (active); with Aromatase (Homo sapiens), 7.5 µM (active); in assay [8], 10.6 µM (active). The Potency entry in assay [13], in assay [18], in assay [14] and in assay [10] was “inactive” in each case.
With `O=P(O)(O)OP(=O)(O)OP(=O)(O)O`, the Potency entry in assay [1], in assay [17], in assay [3], in assay [4], in [5] and in [11] was “inactive” each time. The Potency entry (in assay [6]; in assay [7]; with Aromatase (Homo sapiens); in [8]; in assay [12]; in assay [13]) was “inactive” throughout.
Consider `COc1cccc2c1[C@@H]1CN(CCCCn3c(=O)[nH]c4c(sc5ncc(-c6ccccc6)nc54)c3=O)C[C@@H]1CO2`, for which the Potency in assay [1] was 11.9 µM (active); in assay [2], 10.6 µM (active); in [8], 26.6 µM (active). Also, the Potency entry in [5] is “inactive”.
On to `CC(C)C[C@@H]1NC(=O)[C@H](CCCN)NC(=O)[C@H](C(C)C)NC(=O)[C@@H]2CCCN2C(=O)[C@@H](Cc2ccccc2)NC(=O)[C@H](CC(C)C)NC(=O)[C@H](CCCN)NC(=O)[C@H](C(C)C)NC(=O)[C@@H]2CCCN2C(=O)[C@@H](Cc2ccccc2)NC1=O` (cyclo(V[Orn]L[dF]PV[Orn]L[dF]P)), for which the Potency in assay [1] is 2.11 µM (active); in assay [2] it was 0.841 µM (active); in [4] it was 10.7 µM (active); in the assay with Aromatase (Homo sapiens), 1.88 µM (active); in [13], 18.8 µM (active). Moreover, the Potency result in assay [5] and in assay [12] was “inactive” in each case.
